# The list is not random: actives were taken first. Their share in the collection is about 7.5%.
# SMN2 splice up: increases expression of the SMN2 splice variant; Potency, µM (doses to about 46.1 µM), for the others: at the top dose activity change, positive = activation, actives largely listed as activators; hit rate 2.8% among 210,000; HEK293 SMN2-luciferase splicing reporter, luminescence, 30-36 h; further: % of control where 0% means no effect; nearly all actives have a fitted effect of over 55% in size
#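 HEK293 cells carry an SMN2 minigene-luciferase reporter in which exon 7 inclusion puts luciferase in frame. Cells were seeded at 2000 cells/well, attached for 10-12 hours, then exposed to compounds for 30-36 hours at 37C before ONE-Glo luminescence.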
# Rab9 prom act: activators of Rab9 promoter; Huh7 Rab9 promoter-luciferase reporter, luminescence, 24 h; Potency, µM (highest dose often 9.22 µM), for inactives: at the highest dose activation, negative = inhibition, hits mostly activators; hit rate 2.8% among 320,000; AID 485297; further: % of control where 0% means no effect; nearly all actives have a fitted effect of over 60% in size
#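 Huh7 cells stably carrying Rab9 promoter–luciferase reporter, plated 1500 cells/well, compound added after 2 h and incubated 24 h at 37 °C; luciferase luminescence then read after 10 min with detection reagent.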
# ELG1 genotox: induces genotoxicity in HEK293T cells with luciferase-tagged ELG1 | HEK293T ELG1-luciferase reporter, luminescence, 16 h | Potency, µM (doses to about 46 µM), inactives show at the highest dose activity change, positive = activation, actives largely listed as activators | hit rate 1.3% among 330,000 | AID 504466; further: % of control where 0% means no effect; nearly all actives have a fitted effect of over 60% in size
#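 Screening used a luciferase reporter fused to human ELG1 in HEK293T cells. Luminescence was read on a CCD plate imager after 16 hr exposure and 30 min ONE-Glo incubation.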
# KinaseGlo FLuc: blocks Kinase-Glo luciferase, a counter-screen artifact | Kinase-Glo luciferase, ATP luminescence, 8 min | Potency, µM (top dose mostly 38.3 µM), for the others: top-dose activity change, negative = inhibition, usual class: inhibitors | Q27757 | hit rate 0.28% among 200,000; further: on the % scale 0 is the no-effect control and ±100 the full control effect; nearly all actives have a fitted effect of over 60% in size
#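 Inhibition of Kinase-Glo luciferase light generation was assessed at 10 uM ATP in pH 7.2 imidazole buffer, with luminescence measured after eight minutes at ambient temperature.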
# FLuc counter: inhibits or activates purified firefly luciferase, miR-21 counter-screen. P08659. purified FLuc, Km substrates, luminescence inhibition. Potency, µM (doses to about 57.5 µM), inactives show at the highest dose activity change, negative = inhibition, most hits filed as inhibitors. hit rate 6.9% among 360,000. AID 588342;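 further: plate controls were vehicle for no effect and reference inhibitor for full effect; nearly all actives have a fitted effect of over 55% in size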
# Target sequence (P08659 whole entry, looked up): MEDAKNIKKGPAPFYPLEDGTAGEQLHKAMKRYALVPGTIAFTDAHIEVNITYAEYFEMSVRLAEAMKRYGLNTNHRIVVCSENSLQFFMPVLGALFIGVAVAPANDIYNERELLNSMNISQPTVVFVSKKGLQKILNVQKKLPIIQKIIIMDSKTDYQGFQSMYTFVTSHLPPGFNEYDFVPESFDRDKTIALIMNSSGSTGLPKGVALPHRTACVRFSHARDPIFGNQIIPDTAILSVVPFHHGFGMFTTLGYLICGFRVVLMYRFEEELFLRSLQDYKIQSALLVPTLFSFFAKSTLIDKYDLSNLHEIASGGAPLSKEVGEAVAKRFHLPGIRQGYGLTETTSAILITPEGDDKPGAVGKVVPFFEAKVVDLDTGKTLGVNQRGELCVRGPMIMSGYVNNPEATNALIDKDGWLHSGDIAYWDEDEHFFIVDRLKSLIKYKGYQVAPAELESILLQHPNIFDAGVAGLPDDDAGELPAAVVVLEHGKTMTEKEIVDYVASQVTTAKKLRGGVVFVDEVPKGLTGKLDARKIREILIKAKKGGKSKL
#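 Biochemical qHTS of compounds, final roughly 60 µM downward over six points, against 10 nM purified firefly luciferase using Km concentrations of substrates (10 uM D-luciferin, 10 uM ATP) in Tris acetate pH 7.5 buffer; luminescence output.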
# NPC1 promoter act: activators of NPC1 promoter | Huh7 NPC1 promoter luciferase reporter, 24 h | Potency, µM (titrated, usually from 9.22 µM), without a hit: top-dose activation, usual class: activators | hit rate 2.4% among 320,000 | AID 485313; further: % of control where 0% means no effect; nearly all actives have a fitted effect of over 60% in size
#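 Readout is luciferase luminescence, reflecting NPC1 promoter activation in stably transfected Huh7 cells after 24 h compound exposure at 37 °C in reduced-serum medium with 10% FBS.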
# Numbers without * were called inactive; ? = inconclusive; . = no result shown; [ ] = remark or other dose. The call rests on the fitted dose curve; in most records, active means well fitted curve in the direction sought with a large enough effect; inconclusive means small, poorly fitted or top-dose-only effect, or another doubt; inactive means no such curve, though single readings can be large; an effect the other way counts as inactive or inconclusive. Potency means the concentration at half of the fitted maximal effect.
SMILES,SMN2 splice up,Rab9 prom act,ELG1 genotox,KinaseGlo FLuc,FLuc counter,NPC1 promoter act
Cc1cccnc1NC(=O)C1CC(=O)N(c2ccc3c(c2)OCCO3)C1 (stereo not drawn),.,-1.8%,1.2%,.,-3.0%,-1.4%
CCOc1nc(-c2ccccc2)ccc1-c1noc(-c2ccco2)n1,-6.8%,-9.7%,8.7%,-3.6%,-0.6%,-8.5%
O=C(OCc1nc2ccccc2s1)c1ccc(Br)s1,-14.3%,14.2%,3.9%,-7.8%,19µM*,12.1%
COc1ccc(C2=C/C(=C\c3ccccc3OC(C)=O)C(=O)O2)cc1,.,19.4%,3.7%,.,?,16.3%
O=C(Nc1ccc(Cl)cc1Cl)c1cc2ccccc2o1,.,1.58µM*,?,.,0.953µM*,1.41µM*
CCOc1cc(-c2noc(-c3cccnc3)n2)ccc1OC,6.7%,3.2%,6.3%,-0.7%,-13.8%,-0.3%
Cc1ccc(/C=N/NC(=O)CSc2nc3ccccc3[nH]2)o1,.,-0.1%,-0.2%,.,-12.9%,2.1%
COc1cc(C)ccc1OCc1cc(C(=O)N2CCC(c3ccc(F)cc3)C2)no1 (stereo not drawn),.,2.24µM*,?,.,7.57µM*,2.24µM*
CCC(C(=O)O)N1C(=O)/C(=C/C(C)=C/c2ccccc2)SC1=S (stereo not drawn),.,3.6%,0.1%,.,-1.9%,-5.0%
COc1cc(/C=C2/SC(=S)N(CC(=O)O)C2=O)ccc1OC(=O)c1ccco1,.,-0.2%,-3.7%,.,7.57µM*,-4.9%
Cc1ccccc1NC(=O)c1cccc(C(F)(F)F)c1,4.2%,3.1%,-0.1%,-1.6%,-4.7%,-1.5%
CCOCC(O)CNC(=O)c1ccc2nc(Cc3ccc(OC)c(OC)c3)oc2c1 (stereo not drawn),.,-2.7%,1.5%,.,-4.2%,?
CN(C)c1ccc(/C=C2\SC(=S)N(Nc3ncc(C(F)(F)F)cc3Cl)C2=O)cc1,7.1%,-2.3%,0.3%,-6.2%,9.53µM*,4.8%
COc1ccc(C2=NC(c3ccccc3)CO2)cc1 (stereo not drawn),?,3.55µM*,?,-11.6%,1.51µM*,3.16µM*
c1ccc(-c2csc(NC3=NCCCCC3)n2)cc1,11.2µM*,?,?,-1.4%,19µM*,17.6%
CCN(CC)CCCNC(=O)CSc1nc2nc(C)c(Cc3c(F)cccc3Cl)c(C)n2n1,.,.,.,.,0.9%,.
O=C(Cn1cnc2ccccc2c1=O)Nc1ccc(N2CCOCC2)cc1,6.8%,4.3%,0.3%,2.2%,-2.6%,-3.5%
O=C(N/N=C/c1cc2c(cc1Br)OCO2)c1cc2ccccc2o1,.,22.1%,5.7%,.,9.53µM*,22.2%
Cc1cc(C)c2sc(NC(=O)c3ccc(N4C(=O)CCC4=O)cc3)nc2c1,.,2.9%,11.9%,.,2.39µM*,-5.1%
CCOc1ccc(NC(=O)CNC(=O)c2cccs2)cc1,29.0%,19.8%,14.1%,2.5%,-5.9%,1.6%
O=C(CCC(=O)c1cccs1)OCc1nc2ccccc2s1,6.4%,0.8%,4.1%,-4.6%,?,1.4%
CCOc1ccc(C2NC(=O)C(C#N)=C(S)N2c2ccc(C)cc2)cc1OC (stereo not drawn),-13.0%,-1.4%,11.8%,-0.8%,16.9µM*,-2.1%
CCOC(=O)Cn1cc(Cl)cc(C(=O)Nc2ccccc2)c1=O,.,-1.9%[1.84 µM],5.5%,.,16.9µM*,-3.7%
Cc1cccc(C)c1OCc1nc2c3cnn(-c4cccc(F)c4)c3ncn2n1,2.3%,.,.,.,1.3%,.
COc1cc(COC(=O)Oc2ccc(CNC(C)=O)cc2OC)c([N+](=O)[O-])cc1OC,.,-5.1%,3.6%,.,-3.6%,-3.4%
SMILES,SMN2 splice up,Rab9 prom act,ELG1 genotox,KinaseGlo FLuc,FLuc counter,NPC1 promoter act
Cc1c(OCc2ccc(C(=O)O)o2)ccc2c3c(c(=O)oc12)CCC3,12.0%,1.9%,?,-2.8%,19µM*,-1.5%
Cc1cc(C)nc(N/N=C/c2ccccc2OCc2ccc(Br)cc2)n1,12.6µM*,15.3%,-5.3%,0.2%,?,14.2%
N#Cc1ccc(OCC(=O)Nc2cccc(S(=O)(=O)NC3=NCCCCC3)c2)cc1,.,-0.6%,-1.0%,.,?,-1.7%
Cc1ccc(NCC(=O)c2ccccc2)cc1Cl,17.8µM*,-3.2%,15.7%,-7.3%,?,-3.4%
Cc1ccc2nc(-c3ccccc3)cc(C(=O)N3CCN(c4ccccc4O)CC3)c2c1,.,3.6%,-28.3%,.,13.5µM*,14.4%
CCC(Cn1nnc2ccccc2c1=O)NC(=O)Nc1cccc(C)c1C (stereo not drawn),-1.5%,.,.,.,0.2%,.
Cc1ccc2cccc(OCCCOc3ccccc3F)c2n1,.,12.6%,3.4%,.,19µM*,-1.8%
Cc1cc(C(=O)Nc2ccc(N3CCOCC3)c(Cl)c2)c(C)o1,.,2.82µM*,?,.,6.75µM*,?
O=C(Cn1cnc2ccccc2c1=O)Nc1ccc2c(c1)OCCO2,12.6µM*,1.78µM*,?,-3.7%,9.53µM*,2.24µM*
Cc1csc(NC(=O)CSc2nnc(NC(=O)NC(C)(C)C)s2)n1,.,3.8%,26.2%,.,6.01µM*,2.9%
Cc1ccc(NC(=O)c2sc3ncn(Cc4cccc(F)c4)c(=O)c3c2C)c(Br)c1,.,.,.,.,-2.6%,.
CCOC(=O)C1(CCOc2ccccc2)CCN(Cc2cc(OC)c3c(c2)OCO3)CC1,.,-9.9%,-10.6%,.,0.6%,-4.0%
Cc1cccc(-c2nc3c4ccccc4n(CC(=O)Nc4cccc(F)c4)c(=O)n3n2)c1,.,.,.,.,23.9µM*,.
C/C(=N\NC(=O)c1ccn(C)n1)c1ccco1,.,2.51µM*,16.4µM*,.,16.9µM*,?
O=C(NCCc1ccc2c(c1)OCCO2)c1ccccc1F,-9.1%,29.2%,15.9%,-5.5%,?,?
O=C(Nc1onc2c1CCCC2)c1ccc(Cl)cc1,8.91µM*,.,.,.,1.9µM*,.
Cc1cc(Br)ccc1SCC(=O)N1CCN(S(=O)(=O)c2ccccc2)CC1,.,?,16.4µM*,.,13.5µM*,?

# Screening data deposited in PubChem BioAssay by National Center for Advancing Translational Sciences (NCATS).
